Assay [1] is described as follows: anti-His antibody binders, primary screen, artefact control for SMM control protein annotation, biochemical, small-molecule microarray, 635 nm fluorescence (AID 1128).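 Also: score merges feature fluorescence with signal-to-noise for each printed compound spot.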 The conditions noted are these: anti-His Alexa647 antibody binding, higher = more signal.
Assay [2] has as its system Human papillomavirus type 1a E7 protein (residues 1-88). Description: HPV1a E7 small-molecule binders, primary screen, biochemical, small-molecule microarray, residues 1-88, 635 nm (AID 1129). The following applies: small-molecule microarray binding, fluorescence 635 nm; higher = more signal.
Assay [3] concerns the target Focal adhesion kinase 1 (Homo sapiens) (UniProt Q05397). Description: small-molecule microarray binders of FAK, primary screen, biochemical, 635/667 nm fluorescence, BSA, DTT (AID 1130).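 Also: composite of spot emission at 667 nm and signal to noise over triplicate slides.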 The conditions noted are these: PTK2 binding, 635 nm fluorescence, higher = more signal.
In assay [4] the test system is Fibrinogen (Alexa647-labelled). Description: fibrinogen binders on compound microarrays, profiling panel, artefact control for SMM control-protein annotation, biochemical, small-molecule microarray, 635/667 nm fluorescence (AID 1131).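 Also: z-score merges 667 nm fluorescence with per-spot signal-to-noise over triplicate slides.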 The conditions noted are these: fibrinogen-A647 binding fluorescence, higher = more signal.
The target of assay [5] is Follistatin (Homo sapiens) (UniProt P19883). Description: follistatin binders on small-molecule microarrays, primary screen, biochemical, small-molecule microarray, 635/667 nm fluorescence (AID 1132). The following applies: FST binding, 635 nm fluorescence, higher = more signal.
Assay [6] deals with Fibroblast growth factor 2 (Homo sapiens) (UniProt P09038). In words: FGF2 binders on small-molecule microarrays, primary screen, biochemical, small-molecule microarray, 635/667 nm fluorescence (AID 1133). The conditions noted are these: small-molecule microarray binding, FGF2, fluorescence 635/667; higher = more signal.
Assay [7] is described as follows: mitochondrial membrane potential change in A549 cells, profiling panel, cell-based, JC-1 fluorescence, basal, 24 h, 100 nL (AID 1138).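 Also: A549 lung adenocarcinoma cells under basal conditions with no added stimulus; test concentration not given here.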 The conditions noted are these: higher = more signal.
For the next assay, the system named is Lefty1. Description: Lefty1 binders on small-molecule microarrays, primary screen, biochemical, small-molecule microarray, 635/667 nm fluorescence (AID 1139). The following applies: small-molecule microarray binding, fluorescence 635/667; higher = more signal.
Assay [8] concerns wheat germ agglutinin (Triticum aestivum), Alexa647-labelled. In words: wheat germ agglutinin binders on compound microarrays, profiling panel, artefact control for SMM control-protein annotation, biochemical, small-molecule microarray, 635/667 nm fluorescence (AID 1140).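 Also: score merges 667 nm feature emission with signal to noise over triplicate slides.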 The conditions noted are these: WGA-A647 binding, 635 nm fluorescence, higher = more signal.
The target of assay [9] is Luciferin 4-monooxygenase (Photinus pyralis) (UniProt P08659). In words: firefly luciferase enzyme inhibitors, primary screen, biochemical, luminescence, purified enzyme, 2006 set (AID 1141).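 Also: cell-free assay with purified firefly luciferase at 100 ng per well in PBS; test concentration not given here.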 The conditions noted are these: SteadyGlo luminescence, 30 min, higher = more signal, called active from +8 up or from −8 down.
Assay [10] relates to Wnt5a (protein binding on small-molecule microarray). Description: Wnt5a binders on small-molecule microarray, primary screen, biophysical, 635/667 nm fluorescence (AID 1142).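 Also: fluorescence read at 667 nm with signal to noise per printed feature.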 The following applies: 635 nm fluorescence, higher = more signal.
Assay [11] is described as follows: cell viability in Huh7 cells, primary screen, cytotoxicity control for HCV replication inhibitor project, CellTiter-Glo luminescence, basal, 48 h (AID 1143).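 Also: Huh7 hepatoma cells carrying a hepatitis C replication reporter with no stimulus; test concentration not given here.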 The following applies: Huh7 HCV replicon, higher = more signal, called active from +8 up or from −8 down. In general terms: Cellular ATP, detected with luciferase, serves as a proxy for viable cell number.
Assay [12] can be described thus: P. aeruginosa biofilm formation inhibitors, primary screen, PAO1 strain, BacTiter-Glo luminescence, LB-PBS (AID 1144). The conditions noted are these: 12 h, higher = more signal.
The nature of assay [13]: CREB reporter modulators without forskolin, primary screen, cell-based, PC12, CRE-LacZ reporter, unstimulated (AID 1145). The following applies: no forskolin, luminescence, 4.5 h, higher = more signal, called active from +8 up or from −8 down.
Assay [14] is described as follows: CREB reporter modulators under forskolin, primary screen, cell-based, PC12, CRE-LacZ reporter, forskolin-stimulated (AID 1146).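 Also: PC12 cells with 6xCRE LacZ reporter stimulated by forskolin 10 µM; beta-galactosidase reporter signal reflecting CREB driven transcription.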 The conditions noted are these: luminescence, 4.5 h, higher = more signal, called active from +8 up or from −8 down.
In assay [15] the target is Streptavidin (Streptomyces avidinii) (UniProt P22629). In words: streptavidin binders on small-molecule microarray, primary screen, artefact control for SMM compound annotation, biophysical, 635/667 nm fluorescence (AID 1147).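 Also: signal reflects streptavidin binding to arrayed compounds as a control protein.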 The following applies: streptavidin binding, higher = more signal.
Assay [16] in a line: small-molecule binders of probe aInhba, primary screen, biochemical, small-molecule microarray, 635/667 nm fluorescence (AID 1148).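 Also: score merges 667nm spot fluorescence with signal-to-noise for antibody binding to printed compounds.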 The conditions noted are these: higher = more signal.
The target in assay [17] is Torsin-1A (Homo sapiens) (UniProt O14656). In words: torsin A binders from cell lysate, primary screen, small-molecule microarray, wild-type, 635/667 nm (AID 1149). The following applies: COS7 hTOR1A-WT lysate, 635 nm fluorescence, higher = more signal.
For assay [18] the target is unchanged. In words: small-molecule binders of mutant TOR1A in lysate, primary screen, cell lysate, small-molecule microarray, COS7 lysate, 635/667 nm fluorescence (AID 1150).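 Also: score pools 667 nm emission and signal to noise measuring lysate protein binding.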 The following applies: COS7 hTOR1A mutant lysate, 635 nm fluorescence, higher = more signal.
The subject of assay [19] is Sonic hedgehog protein (Shh). In words: small-molecule binders of Shh protein, primary screen, biochemical, small-molecule microarray, 635/667 nm fluorescence (AID 1151).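 Also: Shh protein binding to compounds spotted on small-molecule microarray slides; score combines spot fluorescence intensity with signal-to-noise across triplicate slides.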 The following applies: small-molecule microarray binding, 635 nm fluorescence; higher = more signal.

Each structure is given as a SMILES string. Active and inactive are the calls of the source. Unless noted, no rule for the calls is given here.

Sequence of Torsin-1A (Homo sapiens) (O14656 whole entry, looked up): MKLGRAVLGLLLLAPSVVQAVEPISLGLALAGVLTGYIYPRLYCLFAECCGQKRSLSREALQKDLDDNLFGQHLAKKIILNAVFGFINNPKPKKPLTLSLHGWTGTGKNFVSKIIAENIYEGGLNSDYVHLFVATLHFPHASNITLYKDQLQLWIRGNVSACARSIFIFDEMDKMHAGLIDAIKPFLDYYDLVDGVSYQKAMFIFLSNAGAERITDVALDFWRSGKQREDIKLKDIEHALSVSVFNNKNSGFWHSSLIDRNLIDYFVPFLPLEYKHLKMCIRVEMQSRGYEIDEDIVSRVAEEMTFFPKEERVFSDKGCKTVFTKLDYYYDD
Sequence of Follistatin (Homo sapiens) (P19883 whole entry, looked up): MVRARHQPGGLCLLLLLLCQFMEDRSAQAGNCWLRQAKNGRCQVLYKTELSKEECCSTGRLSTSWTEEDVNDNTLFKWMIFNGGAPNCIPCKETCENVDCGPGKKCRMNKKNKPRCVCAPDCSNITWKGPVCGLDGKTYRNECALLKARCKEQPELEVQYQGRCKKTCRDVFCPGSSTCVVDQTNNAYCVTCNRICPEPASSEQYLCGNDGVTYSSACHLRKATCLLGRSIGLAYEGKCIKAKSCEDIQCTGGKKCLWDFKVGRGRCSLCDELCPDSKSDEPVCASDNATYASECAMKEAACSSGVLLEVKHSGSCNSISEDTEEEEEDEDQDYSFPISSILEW
Sequence of Streptavidin (Streptomyces avidinii) (P22629 whole entry, looked up): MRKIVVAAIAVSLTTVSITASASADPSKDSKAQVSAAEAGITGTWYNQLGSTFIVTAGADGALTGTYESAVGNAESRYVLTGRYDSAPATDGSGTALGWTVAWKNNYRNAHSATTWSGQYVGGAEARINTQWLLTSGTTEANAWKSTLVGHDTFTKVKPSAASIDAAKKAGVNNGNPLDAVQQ
Sequence of Luciferin 4-monooxygenase (Photinus pyralis) (P08659 whole entry, looked up): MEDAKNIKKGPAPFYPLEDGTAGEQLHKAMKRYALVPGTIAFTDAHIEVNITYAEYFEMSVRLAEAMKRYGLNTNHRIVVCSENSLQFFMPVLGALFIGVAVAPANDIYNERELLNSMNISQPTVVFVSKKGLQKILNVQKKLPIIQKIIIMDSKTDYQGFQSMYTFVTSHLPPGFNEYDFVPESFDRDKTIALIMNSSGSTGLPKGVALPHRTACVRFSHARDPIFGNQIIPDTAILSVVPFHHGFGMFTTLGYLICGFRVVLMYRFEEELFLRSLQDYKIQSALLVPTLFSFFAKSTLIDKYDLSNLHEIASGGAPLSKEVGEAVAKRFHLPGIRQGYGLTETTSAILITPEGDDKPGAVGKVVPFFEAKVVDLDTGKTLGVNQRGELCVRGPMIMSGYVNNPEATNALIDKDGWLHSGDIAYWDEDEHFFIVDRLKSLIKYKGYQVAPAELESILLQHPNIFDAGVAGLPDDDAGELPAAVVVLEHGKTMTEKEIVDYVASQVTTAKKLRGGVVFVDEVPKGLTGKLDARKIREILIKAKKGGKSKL
Sequence of Fibroblast growth factor 2 (Homo sapiens) (P09038 whole entry, looked up): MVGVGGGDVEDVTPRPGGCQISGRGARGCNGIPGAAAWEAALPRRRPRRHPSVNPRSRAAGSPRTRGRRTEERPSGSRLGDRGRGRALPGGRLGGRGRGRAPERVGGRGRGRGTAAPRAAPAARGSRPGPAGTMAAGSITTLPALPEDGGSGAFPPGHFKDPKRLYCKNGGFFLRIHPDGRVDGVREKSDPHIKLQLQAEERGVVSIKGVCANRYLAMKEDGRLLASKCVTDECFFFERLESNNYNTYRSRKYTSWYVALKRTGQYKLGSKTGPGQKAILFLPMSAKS
Sequence of Focal adhesion kinase 1 (Homo sapiens) (Q05397 whole entry, looked up): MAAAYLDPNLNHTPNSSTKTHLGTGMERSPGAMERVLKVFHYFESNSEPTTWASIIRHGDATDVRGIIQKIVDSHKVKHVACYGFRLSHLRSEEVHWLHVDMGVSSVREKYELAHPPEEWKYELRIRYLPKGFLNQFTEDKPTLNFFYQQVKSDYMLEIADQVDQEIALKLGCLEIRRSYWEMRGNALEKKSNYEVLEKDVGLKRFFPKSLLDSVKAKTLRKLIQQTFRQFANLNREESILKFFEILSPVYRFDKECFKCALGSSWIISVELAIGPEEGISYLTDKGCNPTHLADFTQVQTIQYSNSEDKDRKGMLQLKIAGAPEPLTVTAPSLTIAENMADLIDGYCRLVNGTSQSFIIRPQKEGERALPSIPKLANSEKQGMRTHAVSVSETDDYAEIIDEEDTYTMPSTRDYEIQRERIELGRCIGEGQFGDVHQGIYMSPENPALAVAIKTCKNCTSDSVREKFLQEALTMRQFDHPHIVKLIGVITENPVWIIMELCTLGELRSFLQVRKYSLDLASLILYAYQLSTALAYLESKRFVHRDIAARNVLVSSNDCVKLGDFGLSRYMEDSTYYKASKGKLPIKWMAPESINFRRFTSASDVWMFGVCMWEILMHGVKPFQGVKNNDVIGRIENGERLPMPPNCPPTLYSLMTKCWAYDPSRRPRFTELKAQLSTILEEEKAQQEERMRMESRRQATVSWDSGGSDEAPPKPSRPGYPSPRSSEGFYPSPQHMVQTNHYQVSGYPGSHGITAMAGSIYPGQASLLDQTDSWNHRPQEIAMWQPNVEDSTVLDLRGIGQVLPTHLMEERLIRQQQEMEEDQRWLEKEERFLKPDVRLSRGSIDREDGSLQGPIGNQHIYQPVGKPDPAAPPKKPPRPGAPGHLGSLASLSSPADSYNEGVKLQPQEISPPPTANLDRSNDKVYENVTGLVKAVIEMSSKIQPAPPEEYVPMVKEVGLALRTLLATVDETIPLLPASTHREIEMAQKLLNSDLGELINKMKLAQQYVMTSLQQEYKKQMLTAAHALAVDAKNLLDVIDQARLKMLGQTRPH

Regarding `O=C1c2ccccc2[C@@]2(Cc3ccccc3N(Cc3ccccc3)C2=O)[C@H](c2ccc(CO)cc2)N1Cc1ccccc1C(F)(F)F`, the composite z-score in [1] was 1.88; in assay [2], -0.911; in assay [3], -0.676; in assay [4] it was -2.02; in assay [5], -0.368; in assay [6], -0.721. Besides, the composite z-score in the assay on Lefty1 is -1.04; in [8], -0.749; in assay [10], -0.373; in assay [15], -0.896; in assay [16], -0.128; in the assay with Torsin-1A (Homo sapiens) [17], -0.916. Further, the composite z-score is -0.0921 with Torsin-1A (Homo sapiens) [18] and -1.45 in assay [19]. In addition, the z-score is 1.78 in assay [7]; -0.666 (inactive) in assay [9]; 0.174 (inactive) in assay [11]; 1.18 (inactive) in assay [12]; -0.116 (inactive) in [13]; 0.172 (inactive) in [14].

As to `C/C=C/[C@H](CCn1cc([C@H](O)c2ccccc2)nn1)[Si](C)(C)c1ccc(OC)cc1`, the composite z-score was 0.382 in assay [1]; -0.559 in assay [2]; -0.3 in assay [3]; -1.17 in [4]; -0.735 in [5]; -0.997 in assay [6]. In addition, the composite z-score in the assay with Lefty1 is -0.781; in [8] it was -0.777; in assay [10] it was -0.582; in [15], -0.832; in assay [16], -0.263; in the assay with Torsin-1A (Homo sapiens) [17], 0.0596. In addition, the composite z-score in the assay with Torsin-1A (Homo sapiens) [18] is -0.57; in [19] it was -0.478. The z-score in assay [7] is 0.45; in assay [9], 0.173 (inactive); in [11], -1 (inactive); in assay [12] it was 0.303 (inactive); in assay [13] it was -0.272 (inactive); in assay [14], 0.0712 (inactive).

As to `C=CCC(OC(C)=O)[C@@H]1[C@@H](N(Cc2cc3ccccc3o2)C(=O)c2cccc3ccccc23)c2cc(OCCCO)ccc2N1C(=O)Cc1ccc2ccccc2c1` (stereo not given in full), the composite z-score in assay [1] is 0.166; in assay [2], -0.273; in assay [3] it was -0.0768; in assay [4], 0.571; in [5], 0.416; in assay [6], 0.439. The composite z-score with Lefty1 was -0.0817; in [8] it was -0.157; in assay [10], 0.0744; in assay [15], 0.435; in [16], -0.0589; with Torsin-1A (Homo sapiens) [17], -0.213. The composite z-score in the assay with Torsin-1A (Homo sapiens) [18] was -0.146; in assay [19], 0.191. Besides, the z-score in assay [7] was -0.274; in assay [9] it was 0.209 (inactive); in [11], -1.62 (inactive); in assay [12], 0.303 (inactive); in [13] it was 0.992 (inactive); in assay [14], -0.333 (inactive).

On to `COc1ccc([Si](C)(C)[C@H]2[C@H](CCO)O[C@@]3(C(=O)N(Cc4cccc(N5C(=O)c6cccc7cccc5c67)c4)c4ccccc43)[C@@H]2C)cc1`, for which the composite z-score in [1] is 0.86; in assay [2], 0.586; in assay [3], 1.02; in assay [4], 0.53; in assay [5] it was -0.16; in assay [6], -0.23. Besides, the composite z-score with Lefty1 was -0.0439; in [8] it was 0.563; in assay [10], 0.346; in assay [15], 0.343; in [16], -0.176; with Torsin-1A (Homo sapiens) [17], -0.697. The composite z-score is -0.318 with Torsin-1A (Homo sapiens) [18] and 0.329 in [19]. The z-score is 0.325 in assay [7]; 0.669 (inactive) in assay [9]; -6.95 (inactive) in assay [11]; 0.0998 (inactive) in assay [12]; -0.011 (inactive) in assay [13]; -1.37 (inactive) in assay [14].

As for `Cc1ccc(S[C@]2(C(=O)NCCN3CCOCC3)CC(=O)N(C3CCCCC3)[C@@H]2c2ccc(CO)cc2)cc1`, the composite z-score in [1] is 1.81; in assay [2], 1.21; in assay [3], 1.02; in assay [4], 0.611; in assay [5], 0.102; in assay [6], -0.262. The composite z-score is -0.299 with Lefty1; 0.211 in [8]; -0.0482 in [10]; 0.893 in [15]; 0.0422 in assay [16]; 0.18 with Torsin-1A (Homo sapiens) [17]. In addition, the composite z-score with Torsin-1A (Homo sapiens) [18] turned out to be 0.783; in assay [19] it was 0.318. In addition, the z-score in assay [7] was 1.63; in assay [9] it was -0.125 (inactive); in [11], -0.0065 (inactive); in [12], 0.314 (inactive); in [13] it was 0.802 (inactive); in assay [14] it was 0.893 (inactive).

Values taken from PubChem BioAssay.
